Source: article PMC4336329 (PLoS ONE, 2015)
About 14,000 (4.5%) of roughly 310,000 compounds showed an effect of 50% or more. The effect is printed as a negative number. The full list was thinned out, with strong results kept by preference.

Target: human ether-à-go-go-related gene (hERG) potassium channel (human, UniProt Q12809)
Assay: primary screen, population patch clamp on CHO cells stably expressing hERG; higher = less effect of the substance
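Also: peak tail current of the secondary pulse compared with the same well before compound.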

Sequence of human ether-à-go-go-related gene (hERG) potassium channel (Q12809 whole entry, looked up): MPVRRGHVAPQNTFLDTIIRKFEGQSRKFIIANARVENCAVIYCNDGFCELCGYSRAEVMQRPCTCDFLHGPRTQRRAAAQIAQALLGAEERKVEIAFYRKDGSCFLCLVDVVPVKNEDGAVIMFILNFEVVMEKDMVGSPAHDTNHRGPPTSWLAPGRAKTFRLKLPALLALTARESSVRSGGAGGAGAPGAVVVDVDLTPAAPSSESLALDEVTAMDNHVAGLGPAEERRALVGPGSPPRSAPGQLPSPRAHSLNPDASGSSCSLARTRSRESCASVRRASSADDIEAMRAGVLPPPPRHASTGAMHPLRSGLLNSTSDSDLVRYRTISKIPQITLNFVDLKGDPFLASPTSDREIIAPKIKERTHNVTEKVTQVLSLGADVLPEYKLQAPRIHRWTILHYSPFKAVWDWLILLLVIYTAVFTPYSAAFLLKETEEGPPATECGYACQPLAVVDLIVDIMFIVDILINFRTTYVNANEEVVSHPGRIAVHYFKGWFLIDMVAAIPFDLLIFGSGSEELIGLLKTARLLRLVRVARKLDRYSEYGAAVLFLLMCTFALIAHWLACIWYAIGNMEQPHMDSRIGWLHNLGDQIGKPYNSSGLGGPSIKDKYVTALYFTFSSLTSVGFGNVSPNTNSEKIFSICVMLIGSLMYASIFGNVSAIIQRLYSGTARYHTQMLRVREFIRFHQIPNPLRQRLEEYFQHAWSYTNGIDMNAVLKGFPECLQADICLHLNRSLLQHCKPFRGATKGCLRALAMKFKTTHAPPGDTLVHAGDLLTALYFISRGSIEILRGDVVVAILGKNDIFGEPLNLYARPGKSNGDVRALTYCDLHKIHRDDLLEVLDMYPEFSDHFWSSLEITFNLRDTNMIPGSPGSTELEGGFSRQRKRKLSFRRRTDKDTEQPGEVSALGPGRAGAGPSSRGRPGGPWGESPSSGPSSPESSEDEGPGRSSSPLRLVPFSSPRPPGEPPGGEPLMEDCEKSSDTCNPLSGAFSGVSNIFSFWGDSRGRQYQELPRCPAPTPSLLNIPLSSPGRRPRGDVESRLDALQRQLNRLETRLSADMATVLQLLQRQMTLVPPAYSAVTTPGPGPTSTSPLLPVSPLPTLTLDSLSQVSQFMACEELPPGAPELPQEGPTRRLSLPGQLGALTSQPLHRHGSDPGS

Going from `O=C(O)c1ccc(N2C(=O)c3cccnc3C2=O)cc1` to `NC(=O)c1cc(N2C(=O)C=CC2=O)ccc1Cl`, the “hERG current change (%, negative = inhibition) at 10uM” value falls from 16.9% to 1.79%.

Going from `O=C1CCCN1c1ccc(S(=O)(=O)N2CCN(c3ccccc3)CC2)cc1` to `NS(=O)(=O)c1ccc(N2C(=O)C(=O)/C(=C(/O)c3ccccc3)C2c2ccc(Cl)cc2)cc1` (centres unmarked), the “hERG current change (%, negative = inhibition) at 10uM” value rises from 16.3% to 18.1%.

Going from `COc1ccc2c(c1OC)C(=O)OC2Nc1nc(-c2ccc(-c3ccccc3)cc2)cs1` (centres unmarked) to `COc1ccccc1NC(=O)/C(=C/c1cccs1)NC(=O)c1ccco1`, the “hERG current change (%, negative = inhibition) at 10uM” value falls from 17% to -33.1%.

First: CC(C)=NNC(=O)c1c(O)c2ccccc2[nH]c1=O
Second: CCOC(=O)N1CCC(NC(=O)c2cc3c(=O)[nH]c4ccccc4c3n2C)CC1
The “hERG current change (%, negative = inhibition) at 10uM” value of the first is lower: -20% for the first, -3.23% for the second.

Compared with `Cc1oc(-c2ccc(Cl)cc2)nc1CN1CCC(C(=O)NCCCN2CCOCC2)CC1`, `CCN1CCN(CCNC(=O)C2CCN(Cc3nc(-c4ccc(Cl)cc4)oc3C)CC2)CC1` is higher in “hERG current change (%, negative = inhibition) at 10uM” value: -26.5% for the first, 1.11% for the second.

Compared with `CCN(CCNC(=O)C1CCCN(Cc2nc(-c3ccc(OC)cc3)oc2C)C1)c1ccccc1` (centres unmarked), `CCN(CCNC(=O)C1CCN(Cc2nc(-c3ccc(Cl)cc3)oc2C)CC1)c1ccccc1` is lower in “hERG current change (%, negative = inhibition) at 10uM” value: -28.1% for the first, -65.9% for the second.

Compared with `CCN(CCNC(=O)C1CCN(S(C)(=O)=O)CC1)c1ccccc1`, `CCN(CCNC(=O)C1CCN(S(=O)(=O)CC)CC1)c1ccccc1` is lower in “hERG current change (%, negative = inhibition) at 10uM” value: -1.8% for the first, -16.9% for the second.

Going from `CCCN(CCC)CCNC(=O)C1CCN(Cc2nc(-c3ccc(Cl)cc3)oc2C)CC1` to `CCC1CCCCN1CCCNC(=O)C1CCN(Cc2nc(-c3ccc(Cl)cc3)oc2C)CC1` (centres unmarked), the “hERG current change (%, negative = inhibition) at 10uM” value rises from -60.6% to -42.2%.

First: CCc1ccc(-c2nc(CN3CCC(C(=O)NCCN(CC)c4ccccc4)CC3)c(C)o2)cc1
Second: CCCN(C(=O)c1cn(-c2ccccc2)nc1-c1ccc(OC)cc1)C1CCS(=O)(=O)C1 (centres unmarked)
The “hERG current change (%, negative = inhibition) at 10uM” value of the first is lower: -69.5% for the first, -22.8% for the second.

First: CCCCN(CC)C(=O)C1CCC(=O)N(c2ccc(OC)cc2)C1c1ccc(OC)c(OC)c1 (centres unmarked)
Second: CCn1cc(C(=O)NCc2ccc(OC)cc2)c(=O)c2ccc(C)nc21
The “hERG current change (%, negative = inhibition) at 10uM” value of the first is lower: -10.2% for the first, 22.1% for the second.

Compared with `CC(C)C(=O)Nc1nc2cc3c(cc2s1)OCCO3`, `Cc1ccccc1NC(=O)Nc1nc2ccc(S(C)(=O)=O)cc2s1` is higher in “hERG current change (%, negative = inhibition) at 10uM” value: -4.59% for the first, -2.53% for the second.

First: S=c1[nH]nc(-c2ccc(Cl)cc2)n1/N=C/C=C/c1ccco1
Second: O=C(N/N=C/c1coc2ccc(Cl)cc2c1=O)c1ccncc1
The “hERG current change (%, negative = inhibition) at 10uM” value of the first is higher: 15.3% for the first, 6.28% for the second.

First: CCN(CC)S(=O)(=O)c1ccc(O)c(C(=O)OCC(=O)N2CCCC2)c1
Second: CCCN(CCC)CCCNC(=O)C1CCC(CNS(=O)(=O)c2cccc3nsnc23)CC1 (centres unmarked)
The “hERG current change (%, negative = inhibition) at 10uM” value of the first is higher: 11.4% for the first, -10.1% for the second.

Going from `CC(C)CNc1nc(S(=O)(=O)c2ccccc2)c(Cl)s1` to `CN(C)CCNc1nc(S(=O)(=O)c2ccccc2)c(Cl)s1`, the “hERG current change (%, negative = inhibition) at 10uM” value falls from -11.5% to -56.2%.

Going from `CCCS(=O)(=O)c1nc(S(=O)(=O)c2ccc(C)cc2)c(NCCCn2ccnc2)s1` to `CCS(=O)(=O)c1nc(S(=O)(=O)c2ccc(C)cc2)c(NCCCn2ccnc2)s1`, the “hERG current change (%, negative = inhibition) at 10uM” value rises from -29.6% to -26.5%.

Going from `Cc1ccc(S(=O)(=O)c2nc(NN(C)C)sc2Cl)cc1` to `Cc1ccc(S(=O)(=O)c2nc(NCCN(C)C)sc2Cl)cc1`, the “hERG current change (%, negative = inhibition) at 10uM” value falls from -5.48% to -69.5%.

First: O=S(=O)(c1ccccc1)c1nc(NCc2ccccc2)sc1Cl
Second: CC(=O)Nc1nc(S(=O)(=O)c2ccc(C)cc2)c(Cl)s1
The “hERG current change (%, negative = inhibition) at 10uM” value of the first is lower: -9.88% for the first, -8.1% for the second.

Compared with `Cc1ccc(S(=O)(=O)c2nc(NCCCn3ccnc3)sc2Cl)cc1`, `Cc1ccc(CN(CC(=O)NCc2ccc3c(c2)OCO3)C(=O)c2csnn2)cc1` is higher in “hERG current change (%, negative = inhibition) at 10uM” value: -78.6% for the first, -50.5% for the second.

Compared with `CCCCCCC/C=N/Nc1nnc(Cc2ccccc2)c(=O)[nH]1`, `CCN(CC)CCCNC(=O)c1cn(CCOC)c(=O)c2c1c1ccccc1n2C` is lower in “hERG current change (%, negative = inhibition) at 10uM” value: 33.2% for the first, -0.445% for the second.

Going from `Cc1cccc(NC(=S)NNC(=O)c2csc(C(C)C)c2)c1` to `CC(=O)Nc1ccc2nc(NC(=O)c3ccc([N+](=O)[O-])s3)sc2c1`, the “hERG current change (%, negative = inhibition) at 10uM” value rises from 2.52% to 8.75%.

Going from `O=Cc1coc2ccc3ccccc3c2c1=O` to `O=C(Cc1ccccc1)NCc1ccc2c(c1)OCO2`, the “hERG current change (%, negative = inhibition) at 10uM” value falls from 14.5% to 3.22%.

Going from `O=C(CN1CCN(C(=O)c2ccccc2)CC1)Nc1ncc(Br)cc1Br` to `O=C(CN1CCN(C(=O)c2ccccc2)CC1)Nc1ccc(Br)cn1`, the “hERG current change (%, negative = inhibition) at 10uM” value rises from -78.1% to -74.4%.

Going from `O=C(CN1CCOCC1)Nc1ncc(Br)cc1Br` to `O=C(CN1CCCCCC1)Nc1ccc(Br)cn1`, the “hERG current change (%, negative = inhibition) at 10uM” value falls from -20.3% to -20.7%.

Going from `CCc1nnc(NC(=O)CN2CCN(C(=O)c3ccccc3)CC2)s1` to `O=C(CN1CCN(C(=O)c2ccccc2)CC1)Nc1ccccc1`, the “hERG current change (%, negative = inhibition) at 10uM” value falls from 14.7% to -20.1%.

Going from `CCSc1nc2c(c(=O)[nH]1)C(C(C)C)C(C#N)=C(N)O2` (centres unmarked) to `COc1ccc(CN(CC(=O)NCc2ccc3c(c2)OCO3)C(=O)c2csnn2)cc1`, the “hERG current change (%, negative = inhibition) at 10uM” value falls from 5.71% to -39.8%.

Compared with `O=C(CN(Cc1ccccc1F)C(=O)c1csnn1)NCc1ccc2c(c1)OCO2`, `O=C(CN(Cc1ccccc1Cl)C(=O)c1csnn1)NCc1ccc2c(c1)OCO2` is lower in “hERG current change (%, negative = inhibition) at 10uM” value: -22% for the first, -51.4% for the second.

Going from `O=C(CN(C(=O)c1csnn1)c1ccc(F)cc1)NCc1ccc2c(c1)OCO2` to `O=C(CN(C(=O)c1csnn1)c1cccc(F)c1)NCc1ccc2c(c1)OCO2`, the “hERG current change (%, negative = inhibition) at 10uM” value falls from 9.12% to -7.22%.

Going from `O=C(CN(Cc1ccccc1)C(=O)c1csnn1)NCc1ccc2c(c1)OCO2` to `O=C(CN(Cc1ccc(F)cc1)C(=O)c1csnn1)NCc1ccc2c(c1)OCO2`, the “hERG current change (%, negative = inhibition) at 10uM” value falls from -23.4% to -64.5%.

First: COc1ccccc1CN(CC(=O)NCc1ccc2c(c1)OCO2)C(=O)c1csnn1
Second: COc1ccccc1CN(CC(=O)NCc1ccc2c(c1)OCO2)C(=O)c1ccc2c(c1)OCCO2
The “hERG current change (%, negative = inhibition) at 10uM” value of the first is lower: -34.2% for the first, -28.4% for the second.

For `O=C(CN(Cc1ccccc1)C(=O)c1ccc2c(c1)OCCO2)NCc1ccc2c(c1)OCO2`, the “hERG current change (%, negative = inhibition) at 10uM” value was -59%.
